Test results as given in PubChem BioAssay AID1347165 (National Center for Advancing Translational Sciences (NCATS), 2019).
Screen size: about 220,000 compounds; about 5,700 (2.6%) were called active. Not shown: some 18% with an inconclusive outcome. Calls come from the whole dose curve; as a rule, active = well fitted inhibition curve with a large enough effect; inconclusive = small, poorly fitted or top-dose-only effect; inactive = no such curve, though single readings can be large or run the other way. What follows is part of a selection rich in actives, with near analogues and random picks from the rest.

Target: Lysine-specific demethylase 5B (Homo sapiens) (UniProt Q9UGL1)
Test: Primary screen for KDM5B Histone Demethylases FDH-coupled qHTS; note: nearly all actives have a fitted effect of over 70% in size
Settings: FDH-coupled NADH fluorescence (FDH is formaldehyde dehydrogenase); series mostly up to 57.7 µM
From the text: Assay Submitter (PI): Qin Yan, Ph.D. (Yale University) and Xiaodong Cheng, Ph.D. (MD Anderson) This project was funded as part of the NCI NEXT Program and Chemical Biology Consortium (CBC) The histone demethylases, KDM5A and KDM5B catalyze the demethylation of lysine 4 on histone H3 (H3K4me3/2). They are overexpressed in a variety of cancers and have been implicated in cancer cell growth, metastasis, drug resistance, and tumor growth. KDM5A is amplified and overexpressed in breast and gastric cancer; and is translocated in leukemia. While KDM5B is highly expressed in human mammary tumors and breast cancer cell lines, but not in normal adult breast tissue. Moreover, knockdown of KDM5B leads to upregulation of tumor suppressor genes, including BRCA1. The goal of this project is to employ qHTS to identify selective small molecule inhibitors of KDM5A/B demethylase activity to better understand the role of KDM5 in cancer and to develop novel therapies. We employed an FDH-coupled assay previously reported by Sakurai et al. to monitor in vitro KDM5 demethylase activity. Compounds showing dose response inhibition are re-acquired, validated, and tested for non-specific interference with the formaldehyde dehydrogenase (FDH) counterscreen. True inhibitors are validated using an AlphaLisa secondary screen, which employs an H3K4(me2-1)-specific antibody to monitor demethylation of a biotin-tagged H3K4(me3) peptide substrate. Inhibitors are profiled against KDM4A and KDM6A AlphaLisa counterscreens to determine level of demethylase specificity; and against the TruHits counterscreen to eliminate non-specific inhibitory activity on the AlphaLISA detection method. Selective inhibitors identified from the primary and secondary screening are tested in cells using immunofluorescence to monitor global H3K4 tri-methylation as a measure of KDM5A/B inhibition. Early Translation Branch (ETB) National Center for Advancing Translational Sciences (NCATS), Rockville, MD National Institute of Health (NIH), Bethesda, Maryland [1] Sakurai, M et al. A miniaturized screen for inhibitors of Jumonji histone demethylases. Mol Biosyst. 2010 Feb;6(2):357-64. doi: 10.1039/b912993f. Epub 2009 Oct 8.
Materials: 1536-well Black, solid bottom, medium binding assay plate is purchased from Greiner Bio-one. The enzymes (KDM5B) and substrate (H3K4me3/2) are provided by the principal investigators. The buffer for this assay is composed of 50mM HEPES at pH 7.5 with 0.01% Tween-20. FDH coupled Demethylase qHTS protocol: Three microliter enzyme mix (buffer + 200nM KDM5BDeltaAP final concentration) is dispensed into the assay plate using the BioRAPTR Flying Reagent Dispenser (FRD; […]). Compound (at various final concentration) and control solution is pin transferred to the assay plate using the Kalypsys 1536-pin tool apparatus. The assay plate is incubated for 10 min at room temperature followed by addition of 1uL substrate mix (buffer + 100uM ascorbic acid, 50uM ferrous ammonium sulfate, 12.5uM H3K4Me3, 25uM a-ketoglutarate, 0.25 mM NAD+, 0.25 U/mL formaldehyde dehydrogenase using the FRD yielding a total reaction volume of 4 uL. Initial fluorescence (Read1) is detected using the PerkinElmer ViewLux plate reader equipped with 340 nm excitation and 450 nm emission filters. The final fluorescence (Read2) signal is obtained after 30 min of room temperature incubation. Delta RFU is calculated (Read2 - Read1) and is used to generated dose response curves.
Potency is the fitted concentration of half-maximal effect.

Lysine-specific demethylase 5B (Homo sapiens), sequence (Q9UGL1 whole entry, looked up): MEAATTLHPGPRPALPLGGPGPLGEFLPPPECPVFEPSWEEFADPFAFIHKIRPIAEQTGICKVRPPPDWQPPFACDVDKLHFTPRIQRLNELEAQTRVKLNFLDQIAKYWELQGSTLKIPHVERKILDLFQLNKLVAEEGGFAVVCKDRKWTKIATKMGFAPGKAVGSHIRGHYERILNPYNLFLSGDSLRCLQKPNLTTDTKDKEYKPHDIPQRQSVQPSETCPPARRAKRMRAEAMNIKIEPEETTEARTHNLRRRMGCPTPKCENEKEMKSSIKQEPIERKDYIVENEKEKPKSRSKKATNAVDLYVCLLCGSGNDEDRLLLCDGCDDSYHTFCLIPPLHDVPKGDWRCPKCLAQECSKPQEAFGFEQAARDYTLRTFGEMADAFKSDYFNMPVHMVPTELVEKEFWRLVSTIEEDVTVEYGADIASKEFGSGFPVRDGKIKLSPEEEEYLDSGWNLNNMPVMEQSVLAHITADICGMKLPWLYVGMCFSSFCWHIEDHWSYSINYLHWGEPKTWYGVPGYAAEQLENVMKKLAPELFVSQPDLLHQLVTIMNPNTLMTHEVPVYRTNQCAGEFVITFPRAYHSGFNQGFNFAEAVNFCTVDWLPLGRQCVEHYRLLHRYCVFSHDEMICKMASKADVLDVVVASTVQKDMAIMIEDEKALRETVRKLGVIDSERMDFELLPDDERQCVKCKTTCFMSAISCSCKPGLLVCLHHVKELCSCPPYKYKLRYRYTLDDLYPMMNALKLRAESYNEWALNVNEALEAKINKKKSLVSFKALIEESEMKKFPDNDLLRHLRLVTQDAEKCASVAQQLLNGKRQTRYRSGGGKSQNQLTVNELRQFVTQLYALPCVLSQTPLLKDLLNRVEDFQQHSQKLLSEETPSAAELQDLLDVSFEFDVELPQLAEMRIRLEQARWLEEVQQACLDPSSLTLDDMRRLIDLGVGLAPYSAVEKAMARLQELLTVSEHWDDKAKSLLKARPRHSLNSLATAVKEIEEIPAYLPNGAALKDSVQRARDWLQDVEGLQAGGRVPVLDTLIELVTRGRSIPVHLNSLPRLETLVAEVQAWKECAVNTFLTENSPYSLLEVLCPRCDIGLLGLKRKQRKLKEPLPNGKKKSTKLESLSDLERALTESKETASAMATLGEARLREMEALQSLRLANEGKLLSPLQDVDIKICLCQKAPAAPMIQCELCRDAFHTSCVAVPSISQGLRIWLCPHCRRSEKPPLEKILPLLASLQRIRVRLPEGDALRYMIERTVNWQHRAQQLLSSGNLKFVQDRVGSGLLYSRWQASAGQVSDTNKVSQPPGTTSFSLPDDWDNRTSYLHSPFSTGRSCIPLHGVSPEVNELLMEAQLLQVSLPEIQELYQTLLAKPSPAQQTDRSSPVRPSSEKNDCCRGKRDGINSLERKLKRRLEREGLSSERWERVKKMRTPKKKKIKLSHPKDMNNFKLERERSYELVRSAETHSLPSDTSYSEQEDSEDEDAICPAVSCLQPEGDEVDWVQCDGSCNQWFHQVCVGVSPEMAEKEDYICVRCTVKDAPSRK

Potency, inactive:
COc1cccc(/C=C/C(=O)c2nc3ccccc3s2)c1OC(F)F, N#C/C(=C/c1cccnc1)C(=O)NCCc1ccccc1, COc1ccc(CN2C[C@H](O)C[C@H]2c2nc(-c3ccc4c(c3)OCO4)no2)c(OC)c1OC, COc1cccc(N2C(=O)NC(=NC3CCCC3)C23CCN(C(=O)c2ccc(C)cc2)C3)c1 (stereo not given), Cc1cc(C)c(C(=O)Nc2ccccc2)c(SCC(=O)NC2CCCCC2)n1, Cc1ccc2c(=O)cc(C(=O)N(Cc3ccc(Cl)cc3)C3CCS(=O)(=O)C3)oc2c1C (stereo not given), CC(C)(C)C(=O)c1cn(CCOc2ccccc2F)c2ccccc12, Cc1ccc2nc(C3CCCN(Cc4ccc(C#N)cc4)C3)[nH]c(=O)c2c1 (stereo not given), COc1ccc(-n2c3c(cc(-c4ncnn4-c4ccc(C)cc4C)c2=O)C(=O)CC(C)(C)C3)cc1, Cc1nc(C)c(C(=O)C2=C(O)C(=O)N(CCN3CCOCC3)C2c2ccc(C(C)(C)C)cc2)s1 (stereo not given), O=C(CSc1nccn1Cc1ccc(Cl)cc1)NCc1ccccc1, C=C(Br)CN1CCCC1, O=C(c1cccnc1)N1CCC2(CCCN(C3CCOCC3)C2=O)C1 (stereo not given), Cc1cc(C)n(CC(=O)N2CC[C@@H]3CN(S(C)(=O)=O)[C@@H]3C2)n1, CC(C)NC(=O)Nc1ccc(CNC(=O)C2(C#N)CCCC2)cc1, O=C(NCc1ccc(Cl)nc1)c1ccn2cncc2c1, CC1(C)C/C(=N/Nc2ccc([N+](=O)[O-])cc2[N+](=O)[O-])C(C)(C)O1, Cc1ccc(N2CCN(C(C(=O)O)c3c[nH]c4cc(NC(=O)C(C)C)ccc34)CC2)c(C)c1 (stereo not given), CC(C)c1ncc(Cl)c(C(=O)O)n1, CCN(CC)Cc1ccc(CNC(=O)C2CCN(c3nc4ccccc4o3)CC2)cc1, CN(CC(=O)NCc1ccc(F)cc1)C(=O)c1ccc2c(c1)nnn2C, CCCNC(=O)C(NC(=O)c1cccc(OC)c1)C1CCN(C(=O)c2ccccc2F)CC1 (stereo not given), Cc1ccc(C)n1-c1nnc(N2CCC(C(=O)NCc3ccccc3Cl)CC2)s1, O=C(Cn1ncn2nc(-c3cccs3)cc2c1=O)N1CCCCCC1, CCc1nonc1NC(=O)COc1ccc(C)c(C)c1, Cc1cccc(NN)c1C, Cc1cc(=O)oc2cc(OCC(=O)NCc3cccs3)c(Cl)cc12, Cc1cc(C)cc(C(=O)NC2CCN(c3cnn(C)c(=O)c3)CC2)c1, COc1nc2ccccc2nc1N1CCC(C(=O)NCc2ccccc2)CC1, CC(C)N(C(=O)c1ccc(-c2ccccc2F)cc1)C(C)C, Cc1nc(-c2cn(C3CCCN(C(=O)c4sccc4C)C3)nn2)no1 (stereo not given), Cc1ccnc(N2CCCC(C(=O)NC3CC3)C2)n1 (stereo not given), CCOc1cc(CNc2nn[nH]n2)ccc1OCc1ccccc1Cl, COc1ccc(C(=O)C(C)OC(=O)c2nn(C)c(=O)c3ccccc23)cc1 (stereo not given), Cc1ccc2cc(C(=O)NCc3ccc(N4CCCC4)nc3)c(C)nc2c1, O=C(CSc1ncnc2c1cnn2-c1ccccc1)NC(=O)NC1CCCC1, COc1ccccc1N1CCN(C(=O)c2ccccc2-c2ncc[nH]2)CC1=O, CC(C)(C)C(=O)Cn1ccn2nc3c(c2c1=O)CCCC3, COc1ccc(-c2cc(N3CCN(C(=O)Cc4cccc(OC)c4)CC3)n[nH]2)cc1, CC(C)NC(=O)c1ccccc1NC(=O)C(Cl)Cl, O=C(NC1CCCN(c2cc(-c3ccc(F)cc3)[nH]n2)C1)c1ccc(Br)cc1 (stereo not given), COc1cccc(NC(=O)c2csnn2)c1, COCCN1CCOc2nc(-c3cccc(C)c3)ncc2C1=O, COc1cccc(CNC(=O)CC(C)CC(=O)O)c1 (stereo not given), CCCCN(CCCC)c1nc2ccccc2nc1C(C#N)C(=O)OC(C)C (stereo not given), CC(Sc1nc(N)cc(N)n1)C(=O)c1ccc(Cl)cc1 (stereo not given), CCNC(=O)Nc1ccc(S(=O)(=O)Nc2cnc(C)nc2C)cc1, O=C(Nc1cccnc1)c1ccc2c(c1)OCCN(c1ccccc1)C2, COc1ccc(N2CC(c3noc(-c4cc(OC)c(OC)c(OC)c4)n3)CC2=O)cc1 (stereo not given), COc1ccc(OC)c(NC(=O)Cn2ccc3ccc(Cl)cc32)c1, CCOc1ccc(NC(=O)CSc2nc3c(c(=O)[nH]2)CN(Cc2ccc(Cl)cc2)CC3)cc1, O=C(NC1(c2ccc(Cl)cc2)CCC1)c1cc(Cl)c[nH]1, CCCCCCCCCCS(=O)(=O)CCSC(=N)N, CN1C(=O)CC(C(=O)O)C12CCN(CCc1ccccn1)CC2 (stereo not given), CC(C)c1nc2c(c(-c3ccc(Cl)cc3)n1)CN(C(=O)c1ccccc1)CC2, O=[N+]([O-])c1cccc(-c2noc([C@@H]3C[C@@H](O)CN3Cc3cccc(OC(F)(F)F)c3)n2)c1, C=CCN(CC=C)S(=O)(=O)c1cccc2nsnc12, O=S(=O)(NCCc1cn2ccccc2n1)c1cc(Cl)ccc1Cl, CCOC(=O)COn1c(=O)c(-c2ccc(OCC)cc2)[n+]([O-])c2ccccc21, Cc1cccc(N2CCN(C(=O)c3cc4n(n3)CC(c3ccc(Cl)cc3)OC4)CC2)c1 (stereo not given), COc1ccc(CN2CCn3c(nn(-c4ccncc4)c3=O)C2)cc1, COC(=O)c1ccc(C(=O)OCc2nc(N)c3ccccc3n2)cc1, CCN1CCC(N(Cc2cccs2)C(=O)Nc2cc(Cl)ccc2C(=O)OC)CC1, O=C(C1CCCC1)N1Cc2ccccc2CC2(CCCCN2CC2CCNCC2)C1 (stereo not given), Cc1ccc(OCc2nc(C3CCN(C(=O)CCc4nc5ccc(Cl)cc5[nH]4)CC3)no2)cc1, Cc1ccc(NC(=O)N2CCC(OC3CCN(S(C)(=O)=O)CC3)CC2)cc1F, COc1ccc(Cl)cc1NC(=O)N1CCC2(CC1)N=C(c1ccc(C)c(C)c1)C(=O)N2, CN(C)C[C@@H]1CN(c2ccncn2)C[C@H]1NC(=O)c1cc(C2CC2)[nH]n1, CC(C)Cc1nc2cccnc2n1C1CCN(S(=O)(=O)c2ccc(Cl)s2)CC1, Cc1n[nH]c(C)c1CCC(=O)N[C@@H]1CN(S(C)(=O)=O)C[C@H]1CN(C)C, O=C(c1ccc(C(F)(F)F)cc1)N1CCn2c(nn(-c3cccc(Cl)c3)c2=O)C1, COCCN(C)C[C@H]1C[C@H](CO)CN(C(=O)c2ccc(C(C)C)[nH]c2=O)C1, Cc1ccc(-c2cc(N3CCCN(C(=O)c4nn(C)c5ccccc45)CC3)n[nH]2)cc1C, COc1ccc(NC(=O)CSCc2ccc(F)cc2Cl)cc1, CCc1nc2ccc(C(=O)NCCCN(CC)CC)cc2nc1CC, CCCCN(CCCC)c1cccc(-c2cccc(N(CCCC)CCCC)c2)c1, Cc1noc(C)c1CCCNC(=O)c1ccc(N(C)C2CCOC2)nc1 (stereo not given), COc1ccccc1N1CCN(C(=O)C2CCCN(C(=O)c3ccccc3)CCC(=O)NCC2)CC1 (stereo not given), COc1ccc(-c2c3c(=O)n(C)c(=O)n(C)c3c3n2C(C)(C)COC3c2cccc(OC)c2)cc1 (stereo not given), COc1ccc(-c2csc3c2NC(=O)CC3c2ccc(OCC(N)=O)c(OC)c2)cc1 (stereo not given), CNC(=O)[C@@H]1CN(C(=O)c2n[nH]c3ccccc23)C[C@H]1COC, CCCS(=O)(=O)N1Cc2c(ncn2Cc2ccc(Cl)cc2)C[C@H]1C(=O)OC, CCc1ccc(CNC(=O)C2CCN(c3nn4cc(-c5ccc(F)cc5)nc4s3)CC2)cc1, CCOc1ccc(CC(=O)NC2CCN(c3cc(-c4ccc(F)cc4)[nH]n3)CC2)cc1OCC, O=C(c1ccco1)N1Cc2[nH]cnc2C[C@H]1c1nc(-c2ccncc2)no1, CNC(=O)[C@@H]1CN(Cc2cccc(OC)c2)C[C@H]1CO

Potency, active:
COCc1nc2nccc(-c3ccccc3)n2n1 31.6 µM, Cc1ccc(CN2CCC(Oc3cnc4c(ccn4CCN[S+](C)(=O)[O-])c3)CC2)c(F)c1 31.6 µM, O=C(Cc1cccc(Cl)c1)N1CCC2(CC1)CN[S+](=O)([O-])c1cccnc1O2 79.4 µM, COc1ccc(OC2CN(Cc3cccn3C)C2)cc1 44.7 µM, CC(C)c1nc2nccc(-c3ccc4c(c3)OCCCO4)n2n1 22.4 µM, CSc1ccc(CNC(=O)c2cc3c(N4CCCC4)nc(C)cn3n2)cc1 28.2 µM, O=C(NC1CCN(c2cc(-c3ccc(F)cc3)[nH]n2)C1)c1cc2ccccc2[nH]1 (stereo not given) 8.91 µM, CCCn1cnc2c1CN(S(=O)(=O)Cc1ccccc1)[C@H](C(=O)OC)C2 39.8 µM, Cc1ccc(N2CCC(NC(=O)c3ccc4[nH]ccc4c3)C2=O)cc1C (stereo not given) 31.6 µM, COc1ccc(-c2ccnc3nc(CC(C)C)nn23)c(F)c1 28.2 µM, OCc1cccc(-c2cc(C3=CCOCC3)c3cncn3c2)c1 31.6 µM, Cc1cccc(C)c1-c1nc(C(=O)NCc2ccc(F)cc2)n2ccccc12 28.2 µM, COc1cccc(-c2cc(C(=O)NCc3cc(C)on3)c3c(c2)N(C)CCO3)c1OC 28.2 µM, O=[S+]([O-])(Nc1cccnc1)c1ccc2c(c1)OCCN(Cc1cscn1)C2 35.5 µM, Cc1cn2nc(C(=O)Nc3cc(F)cc(F)c3)cc2c(N(C)Cc2ccccc2)n1 25.1 µM, O=c1ncn(Cc2ccccc2)c2ccc(-c3ccoc3)nc12 39.8 µM, O=c1cc(-c2cccnc2)oc2c(-c3cccc(CO)c3)nccc12 35.5 µM, COc1cccc(CN2CCc3c(cc(C(=O)NCCN4CCCCC4)n3C)C2)c1 22.4 µM, Fc1ccc(-c2ccnc3nc(C4CCC4)nn23)cc1 31.6 µM
